Experimental data published in PubChem BioAssay AID1508600 (Functional Genomics Laboratory (NCATS/FGL), 2020).
Hit rate of the full screen: of about 53,000 sequences, about 3,700 (7%) were called active.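 The calls were made as follows: active = gene knockdowns whose robust z-score for IL-1 alpha signal is at least 2 or at most -2, so actives lie on both sides; inactive = the rest.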 Shown is part of a subset that was picked to be rich in actives.

Test: Components of the Cytosolic LPS Sensing Pathway: Gene Identification via Genome-wide siRNA Screen;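 also: robust z of the log signal after scaling to non-targeting control siRNA wells of the plate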
Settings: RAW264.7 macrophages, IL-1a HTRF, actives lie on both sides, screened at 100 nM (by protocol), cells primed 5 h with Pam3CSK4 first
Method in brief: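 IL-1a HTRF of supernatants after 24 hour LipidA transfection of Pam3CSK4-primed (5 hours) RAW264.7 cells, 48h post-siRNA transfection (100 nM). Scores: percent of plate negative-control median, then log-based robust z-score.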

z-score, active:
UCUGUGGACCAGGAUUUGGTT against Pcsk1n -2.8
GGAAGCACUCAGUGCUCUGTT against Igfbp6 2.06
GGUGACAGGUCAGAAAGUCTT against Tor1aip2 -2.78
GGAUGUCAGGACAAAACCATT against Olfr1335 -2.51
GGCUUUAUAUGAAACUCCUTT against Acrv1 -2.01
GGUCUUCUACUCCUUCUCATT against Slc6a19 -2.09
CGACUAUCAGCAGCUGAAGTT against Igf1r 5.27
GGAUGAAAAAUCAGUACUUTT against Aadac -2.02
GGUCUUUCCGGCAGUUCUUTT against Rxrg -2.27
GGUCCACAGUACCACAUAATT against Tespa1 -3.2
GGAAAUACCCACCUUAUACTT against Efhc2 2.51
GGGCAAACGGAGGAAUGAATT against Slc35g3 2.47
GGACAAGAGGUACACAAACTT against Eif3d 2.83
CGAGGACUACUAGAAGAAATT against Trpc1 2.36
GCGUAAGGAAUUGUCUAACTT against Hoxd12 4.05
GCUGGAGUGUCAGUCAUAUTT against Reg4 3.35
GGCUUACCUACAACAAGUUTT against Ccnt1 -2.07
GGAACCAGAGGACAAAGACTT against Ccdc96 -2.43
GGCGGAGUUCUCAAGACUUTT against Nudt18 3.55
GCCAAAUGUGCGUCAUCUATT against Zdhhc25 -2.54

z-score, inactive:
GGCGGUUAGACAUUAUGGATT against Plac9a 1.25
CGCAUGUUCAUAGGACUGCTT against Olfr1420 0.453
GCCAAAUGAGUCAGAUACUTT against Ak3 -0.402
CGAGUGUUGAAUAUUGUGATT against Gpr65 0.158
GGACCUCAGCGAAGACAAUTT against Cd300e 0.114
GCGACAAAUCAAAAAGGCCTT against Dnajb9 -0.0942
GGACACCACCAAUCUUGACTT against Arsg -1.57
CCUCCUGACUACAAGAACUTT against Utp14a 0.911
CCUUUUUCUGGAUUGGAAUTT against Klrd1 -0.00525
CCGUACAUAUGGUGAUCCATT against Rtn1 -0.162
GCAGAGGAGUUUUCAAUUUTT against Il17rb 0.997
GCUCACUAACUUUUACAAGTT against Fam166c 0.419
GGUCCAGUUGGAGAUGACATT against Ube2d3 -1.04
CGAGCAUAAAAGUUAUGUGTT against Chaf1b 1.07
GGUAUGAGCUGAUCAAGUATT against Slc27a2 1.67
GGUCUCGAAUGUAUGGUGCTT against Bicc1 1.14
GGGAUCAAGUUAAAUAGACTT against Snhg16 -0.184
GGCUUUUGUCAAGCAGCACTT against Ins2 -0.628
GGCUUGUCGUCCUGGUGUATT against Rprd2 0.219
GGAUGUCUGACUCAGGUCUTT against Olfr829 0.0622
GCGACUACAAGGAUACCCUTT against Krt71 0.169
GCAGGAUUGAAACAUGUAUTT against Tcl1b3 -0.298
GGACUAUGGCUCAGCACUCTT against Ttyh1 -0.394
CCAUGUUCCAGUUAAUGACTT against Ptch1 -0.419
GGAUAUCAUCAUGUCUUUCTT against Otop1 1.29
GGGAAGAUGUGGAUGUCAUTT against Oprk1 -1.05
GGAUGCUGAAGUAAUAGUGTT against Tbc1d15 0.0714
GCCACCAUUAAAAGACUGATT against Gdnf 0.737
CCAUUGACUUACUUCUAAGTT against Gimap6 0.58
GCUCUGUUCACACGUUUAATT against Arhgap10 -0.898
GGAUGCUAAUUCAAGUCUUTT against Slc1a7 0.292
CCCUCAAAUAACAUCCAGGTT against Sh3d21 -1.93
GGAGUAGAUUUAAAAGGCATT against 4933440M02Rik 0.145
GGACAUUGCUGCCUAUAUCTT against Dynll2 0.452
GCUGCCGUUUAAAUAUAUGTT against D10Wsu102e 0.31
GGAUAACAGUAAAUGGCUUTT against Zkscan8 0.152
GGCGAAUUAAUUAACCGCCTT against Abcb10 0.798
GGUCUUUGAUCUACGAAUGTT against Rhobtb2 0.825
GCUUAAGAGAUUCAAAUUGTT against Olfr1317 0.036
GCACGAGACACUUUUCAUUTT against Dnajb5 -0.0852
GCCAGUGUUAUCCAGGACUTT against Cggbp1 1.35
GGACAAAGAGGCAAUGGGATT against Dnajb9 1.08
GGCUCAACCAAGAAAGGCUTT against 4930591A17Rik -1.28
GCACCAUUUUGAUCGUCAUTT against Olfr519 0.341
CGUACAACCUCAAGGUUCUTT against Lag3 -1.68
GGAGGAUGACAAAAUCUAUTT against Rnf113a2 1.25
GGCUCCAGUAAUUGAUAAATT against Sycp3 -0.0955
CCAGCAAGUAAAACAAGCUTT against Olfr803 0.998
GCAUCUAACUACUUGGGCCTT against Hhip 1.18
GCUCUCACCUUCAUUUGAATT against Tmem174 -1.37
GGAAAUAAAGUCCAUAGAATT against B3gnt3 0.00261
GGCAAUAACUGCUUUAUCUTT against Olfr509 -0.68
GGAGCCUCCAAGUUGUAAGTT against Ifi27l2b 0.748
GGCCCACAGGAACAUCCUATT against Zbtb8b -0.134
GCGAGAAUUGGACAAAUUATT against Acot12 0.784
GAGACAUCCUCUUCACCAUTT against Olfr495 -1.25
GGUAGCAUGCUUUUGGUGCTT against Unkl 0.329
GCUCACAUGUUUUAGGUGATT against Poc5 0.756
GGAACAAGAGAGGACAAGUTT against Papss2 0.555
GUUUCUCCAUGGAGUCAUUTT against Psmb5 -0.742
GCAAAUAAUGAGGUCCAGATT against Rbms2 -0.377
GCUAUGACUCCAACAUGCGTT against Jaml 0.0115
GGUGUUUUAAGAUUGAAUGTT against Ccn1 0.782
GGACAUCAUUACAAAGAUGTT against Rgs6 -0.608
GGAAGAUUUGUUCUAUACUTT against Epgn 0.593
CCCAUCCAAUGCUUAUGUGTT against Scg5 -0.421
CCAGAGUCUUUGGUAAUGCTT against Krtap3-3 1.07
CCGAUUAAAAGAGUGUUUGTT against Nudt8 1.85
GGCUGAAGUUCAUGAUGGCTT against Cd209d 1.7
GGAAAAUGAAGGUUCAGAATT against Pkib -0.185
GGCAAGUGAGGAAAAGAGGTT against Setd1a -0.741
GGAGUUCAACUAGAUGUGGTT against Bcl2l13 -1.2
GGUAGGAGGUAUUUCCCACTT against Shisa5 0.197
GGCUGAUCUCUUUUGCCAGTT against Reg2 0.00409
GGUGGACUCUGUUUAAAAATT against Mtnr1a 0.971
GGAGGAACAGAAGAAACUCTT against Tma7 -0.0481
GGAGUGUGCCCUGAAAGAUTT against Psrc1 -0.215
GGACUUUGAAAAAGAUGCATT against Fkbp7 1.21
CCGUGAUAACAACAUUUGUTT against Olfr750 -0.833
CGACCAGCCAUGGUACAAATT against Ptprd -0.83
GGCUAAGAAACUGAAGAGATT against Ccm2l -1.59
GGUAUCCAGAUGAAAGAUGTT against Nlrp10 -1.13
GGUUUUAAUUGUUCAGACGTT against Lrrtm3 0.35
GGAGAGUAUCUGAAGUUUCTT against Jak2 1.8
GGACUUCACAAUCUCUUUCTT against Hck -0.11
GCCAGUUGGUUACUAUGGATT against Tax1bp3 -0.412
GCAUUCAUCAAAUUUACAGTT against Prrg4 -0.67
GGUUAUUUCGGGAGAUAAGTT against Nudcd1 -0.351
